Laboratory results: PubChem BioAssay AID1851 (National Center for Advancing Translational Sciences (NCATS), 2009)
Several values for one entry are separate records, joined by “and”; a condition that tells them apart may be missing. Identical values can stand only once. In all, about 16,000 compounds went through this assay and about 5,800 (36%) were called active. Another 23% or so got no clear call; they are omitted. Some of the results follow. Unmarked numbers belong to inactive results. Calls come from the whole dose curve; as a rule, active = well fitted curve in the direction sought with a large enough effect; inconclusive = small, poorly fitted or top-dose-only effect, or effect the other way; inactive = no such curve, though single readings can be large or run the other way.

Biological target: Cytochrome P450 2C19 (Homo sapiens) (UniProt P33261)
Sequence (P33261 whole entry, looked up): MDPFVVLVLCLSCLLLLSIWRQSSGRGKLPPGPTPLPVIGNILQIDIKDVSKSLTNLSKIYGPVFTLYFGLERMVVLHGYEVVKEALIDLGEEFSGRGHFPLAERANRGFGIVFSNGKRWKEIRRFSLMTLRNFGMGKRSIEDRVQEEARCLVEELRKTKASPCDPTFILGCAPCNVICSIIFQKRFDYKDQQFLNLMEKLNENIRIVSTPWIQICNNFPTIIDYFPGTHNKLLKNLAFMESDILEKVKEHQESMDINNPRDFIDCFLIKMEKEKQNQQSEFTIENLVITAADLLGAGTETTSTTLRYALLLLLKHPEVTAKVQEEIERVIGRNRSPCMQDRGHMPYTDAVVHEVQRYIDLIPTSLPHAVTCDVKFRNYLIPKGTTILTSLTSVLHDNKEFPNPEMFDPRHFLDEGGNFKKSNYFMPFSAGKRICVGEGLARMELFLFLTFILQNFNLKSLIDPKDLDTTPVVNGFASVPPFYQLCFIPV
Experiment: Cytochrome panel assay with activity outcomes
Details: recombinant CYP, pro-luciferin dealkylation, luminescence, p450-cyp2c19; series mostly up to 57.1 µM
% is set by controls: 0 for no effect and ±100 for the full control effect.

Structure (SMILES)	AC50	activity, negative = inhibition
CC[N+](CC)(CC)CC[C@](O)(c1ccccc1)C1CCCCC1	inactive	–
C/C(CCN1CCCCc2nc(C)c(C)cc21)=N\OC[C@@H](C)[C@H](OCc1ccccc1)C(C)C	–	-22.2% [at 11.4 µM]
O=C1OCCC1Sc1nnnn1-c1ccccc1 (configuration not stated)	22.4 µM (active)	–
Nc1nc2c(ncn2[C@@H]2C=C[C@@H](CO)C2)c(=O)[nH]1	–	-3.48% [at 11.4 µM]
O=C1N(c2ccccc2)c2ccccc2C1(Cc1ccncc1)Cc1ccncc1	0.2 µM (active)	–
CCOC(=O)c1ccccc1OCc1cc(/C=N/n2cnnc2)ccc1OC	0.794 µM (active)	–
CC(Sc1nc(NCc2ccccc2)nc(N(C)C)n1)C(=O)Nc1ccccc1 (configuration not stated)	0.794 µM (active)	–
COCCn1c(=O)c(-c2ccc(Cl)cc2)nc2cnc(N3CCOCC3)nc21	inactive	–
CCS(=O)(=O)c1ccc2oc(Nc3cc(C)cc(C)c3)nc2c1	11.2 µM (active)	–
COCCCNC(=O)CCC(=O)Nc1ccc2nc(N3CCOCC3)cc(C)c2c1	inactive	–
COc1ccccc1NC(=O)CN1CCN(C2c3ccccc3-c3ccccc32)CC1	0.708 µM (active)	–
COc1ccc(C(=O)N2CCC3(CCN(Cc4ccccc4OC)CC3)CC2)cc1	inactive	–
C[C@@H](CN1c2ccccc2Sc2ccccc21)N(C)C	inactive	–
Cc1ccc(Nc2c([N+](=O)[O-])ccc3c2=NC2(CCCCC2)N=3)cc1	2.82 µM (active)	–
COCC(=O)N1CCC2(CC1)CCN(C(=O)NC(C)C)CC2	inactive	–
O=C(CCNS(=O)(=O)c1cccs1)N1CCc2ccccc2C1	2.24 µM (active)	–
COC(=O)c1[nH]c2ccc(Br)cc2c1NC(=O)CN1CCCc2ccccc21	7.94 µM (active)	–
O=[N+]([O-])c1ccc(S(=O)(=O)Cc2ccccc2)c2nonc12	3.16 µM (active)	–
C(/C=C\c1ccccc1)=Nc1ccc2c(c1)Cc1ccccc1-2	3.98 µM (active)	–
O=C(O)COC(=O)Cc1ccccc1Nc1c(Cl)cccc1Cl	–	22.1% [at 25.6 µM]
CN1CCN(c2nc(-c3ccccc3)cc(C(F)(F)F)n2)CC1	8.91 µM (active)	–
COc1cccc([C@@H]2Oc3ccc(OC)cc3/C(=N/OC[C@@H](O)COCc3ccco3)[C@@H]2O)c1	1.58 µM (active)	–
C[C@@](O)(CNS(=O)(=O)c1ccccc1)c1ccccc1	1 µM (active)	–
CCc1ccc(N(C(=O)c2csnn2)C(C(=O)NCc2ccccc2)c2ccco2)cc1 (configuration not stated)	3.16 µM (active)	–
COc1ccc2nc(N)sc2c1	31.6 µM (active)	–
Cc1c(Cl)c(S(N)(=O)=O)cc2c1=NC=NS=2(=O)O	–	8.1% [at 11.4 µM]

Structure (SMILES)	AC50	activity, negative = inhibition
CC[C@H](C)N(C)C(=O)c1cc2ccccc2c(-c2ccccc2Cl)n1	inactive	–
CCCC(=O)Nc1cccc(Oc2nc(C)cc(C)c2C#N)c1	17.8 µM (active)	–
CCn1c(=O)[nH]c2cc(Cl)c(Cl)cc21	inactive	–
O=C(Nc1cccc(-c2nc3ccccc3s2)c1)c1ccc2c(c1)OCO2	7.08 µM (active)	–
CC1CCCC(C)N1C(=O)c1cc(-c2ccc(Cl)c(Cl)c2)on1 (configuration not stated)	11.2 µM (active)	–
N[C@@H](Cn1ccc(=O)n(Cc2ccccc2C(=O)O)c1=O)C(=O)O	0.1 µM (active)	–
CC(C)N(CC(=O)O)CC(=O)O	–	-17.1% [at 11.4 µM]
Cc1cccc(OCCCC(=O)Nc2ccccc2C(F)(F)F)c1	7.08 µM (active)	–
COc1cc(CC(=O)O)c(C(C)=O)cc1OC	inactive	–
Nc1nc(Sc2ccc([N+](=O)[O-])c3nonc23)c2[nH]cnc2n1	1.58 µM (active)	–
CSc1nnc(-c2sccc2OCc2ccccc2)n1C	17.8 µM (active)	–
CC1=CC(=O)C=CC1(C)C(Cl)(Cl)Cl (configuration not stated)	25.1 µM (active)	–
O=C(NC(=S)Nc1cccc(Cl)c1N1CCCC1)c1ccc(-c2cccc([N+](=O)[O-])c2)o1	inactive	–
CS(=O)(=O)N1CCC2(CCN(Cc3nccs3)CC2)CC1	inactive	–
CSCCC(NC=C1C(=O)OC(C)(C)OC1=O)C(=O)O (configuration not stated)	inactive	–
C#CCCCO/N=C1/C[C@@H](O)[C@@H](O)[C@@H]2[C@@H]3C(=O)N([C@@H](C)c4ccccc4)C(=O)[C@H]3CC[C@@H]12	–	-27.9% [at 11.4 µM]
CC[C@]1(O)C[C@H]2CN(CCc3c([nH]c4ccccc34)[C@](C(=O)OC)(c3cc4c(cc3OC)N(C=O)[C@H]3[C@@](O)(C(=O)OC)[C@H](OC(C)=O)[C@@]5(CC)C=CCN6CC[C@]43[C@H]65)C2)C1	inactive	–
CC(O)(CS(=O)(=O)Cc1ccccc1Cl)C(=O)Nc1cccc(C(F)(F)F)c1 (configuration not stated)	2.82 µM (active)	–
C/C(CCN1CCCCc2nc(C)c(C)cc21)=N\O[C@@H](C)c1cc(-c2c(C)cc(C)cc2C)no1	–	-41.4% [at 11.4 µM]
CCOC(=O)c1cnc(N(C)C)nc1SC(=N)N	–	7.18% [at 11.4 µM]
CCOC(=O)c1nc2sc(C)c(C)c2c(=O)[nH]1	10 µM (active)	–
O=C(Nc1cccc(F)c1)/C(=C\c1ccco1)NC(=O)c1cccs1	14.1 µM (active)	–
O=C(COC(=O)c1cccc(S(=O)(=O)N2CCN(c3ccccc3)CC2)c1)NCc1ccco1	0.708 µM (active)	–
CN(C)C(=O)c1ccc(-c2cncnc2NCc2ccccc2)cc1	inactive	–
N#CCCn1c(=O)c(-c2ccc(F)cc2)nc2cnc(OCc3ccccc3)nc21	inactive	–
CCN1CCC[C@H]1CNC(=O)c1c(OC)ccc(Br)c1OC	–	-5.06% [at 25.6 µM]

Structure (SMILES)	AC50	activity, negative = inhibition
COc1cccc(-c2cncnc2-n2ccnc2)c1	0.631 µM (active)	–
CC(C)(C)C(=O)OCOC(=O)[C@@H]1N2C(=O)[C@@H](NC(=O)[C@H](N)c3ccccc3)[C@H]2SC1(C)C	inactive	–
CC(=O)Nc1ccc(Nc2ncnc3c2cnn3-c2ccccc2)cc1	2.82 µM (active)	–
O=S(=O)(/N=C(/Nc1ccc(F)cc1F)c1ccc(Cl)cc1)c1ccccc1	inactive	–
O=C(c1ccccc1)c1ccc2n1CC[C@H]2C(=O)O	inactive	–
Oc1ccc(Br)cc1CNn1cnnc1	inactive	–
Cn1cccc1C(=O)N1CCC2(CCCN(c3ccccc3)C2)CC1	7.94 µM (active)	–
O=C(CS(=O)c1cccc(Cl)c1)Nc1ccccc1Cl (configuration not stated)	2.51 µM (active)	–
O=C(CS(=O)(=O)c1cccc(Cl)c1)Nc1ccccc1Cl	2.51 µM (active)	–
COc1ccc(CCNC(=O)C2CCN(S(=O)(=O)N3CC(C)CC(C)C3)CC2)cc1OC (configuration not stated)	14.1 µM (active)	–
COc1ccccc1OC[C@H](O)COC(N)=O	–	-7.57% [at 25.6 µM]
C[C@@H](C(=O)Nc1ccc2ccccc2c1)[C@H]1C[C@]1(C)[C@H](NS(=O)(=O)c1ccc(-c2ccccc2)cc1)c1ccccc1	inactive	–
COC(=O)C/C=C\[C@@H](C)[C@@H](/C=N\O[C@@H](C)c1cc(-c2c(C)cc(C)cc2C)no1)NS(=O)(=O)c1ccc(C)cc1	3.16 µM (active)	–
Cc1cnc(CNc2cc(-c3ccoc3)ncn2)cn1	inactive	–
NC1=C2NC=N[C@@H]2N(C/C=C\c2ccccc2)C=N1	–	7.43% [at 11.4 µM]
COc1cc(CNC(C)(C)CO)ccc1OCC(=O)Nc1ccc(Br)cc1	22.4 µM (active)	–
CC(O)CN(CCC(N)=O)CCC(N)=O (configuration not stated)	inactive	–
CSc1ccc(S(=O)(=O)Nc2ccc3c4c(cccc24)CC3)cc1	0.447 µM (active)	–
COCCNC(=O)CSc1ncnc2sccc12	inactive	–
Cc1cc(NC(=O)CSc2nc3ccsc3c(=O)n2Cc2ccccn2)n[nH]1	15.8 µM (active)	–
Cc1ccc(-n2c(-c3ccccc3)cc(=O)nc2C)cc1	inactive	–
CCN1CCN(C(=O)N[C@H](C(=O)N[C@@H]2C(=O)N3[C@@H]2SC(C)(C)[C@@H]3C(=O)O)c2ccccc2)C(=O)C1=O	inactive	–
CCCC[C@]1(C2CCCC2)Cc2cc(OCC(=O)O)c(Cl)c(Cl)c2C1=O	inactive	–
Nc1nc2c(ncn2COC(CO)CO)c(=O)[nH]1	inactive	–
CC(C)NC[C@H](O)c1ccc2ccccc2c1	inactive	–
COc1cccc(/C=N/NC(=O)c2cccc([N+](=O)[O-])c2)c1OS(=O)(=O)c1ccc(C)cc1	4.47 µM (active)	–

Structure (SMILES)	AC50	activity, negative = inhibition
Nc1ncnc2c1nc(Br)n2[C@@H]1O[C@H]2COP(=O)(O)O[C@@H]2[C@H]1O	inactive	–
O=C(c1ccco1)N1CCC2(CCN(Cc3nccs3)CC2)CC1	inactive	–
CC1CC(C)CN(C(=O)CNS(=O)(=O)c2ccc(Br)s2)C1 (configuration not stated)	4.47 µM (active)	–
O=C(NCc1ccccc1)C(c1ccncc1)N(C(=O)c1csnn1)C1CC1 (configuration not stated)	8.91 µM (active)	–
NS(=O)(=O)c1cccc2c1c([N+](=O)[O-])cc1nc(O)c(O)nc12	inactive	–
COc1cc(NC(=O)c2cc3ccccc3o2)c(OC)cc1Br	inactive	–
C=C1C(=O)C=C2CN(C(=O)c3ccccc3)[C@@](Cc3ccc(OC)cc3)(C(=O)OC)[C@@H]12	20 µM (active)	–
Cn1cc(-c2nc3cnc(Oc4ccccc4)nc3n(CCC#N)c2=O)c2ccccc21	inactive	–
COc1ccc(O[C@H]2C=C[C@@H](c3ccccc3)O[C@H]2COC(=O)CC/C(C)=N\O[C@@H](C)c2cn([C@H](CO)Cc3ccccc3)nn2)cc1	63.1 nM (active) and 631 nM (active)	–
O=C(CSCc1ccccc1)Nc1ccc(S(=O)(=O)N2CCOCC2)cc1	17.8 µM (active)	–
CSc1nc(Oc2ccc(=O)[nH]n2)nc(N(C)C)n1	inactive	–
Cc1ccc(-c2nnc(-c3ccc(NC(=O)c4cccs4)cc3)o2)cc1	6.31 µM (active)	–
CN(C)CC(O)COc1ccc(C(C)(C)c2ccc(OCC(O)CN(C)C)cc2)cc1 (configuration not stated)	inactive	–
Cn1ncc2c(Nc3cccc(C(=O)O)c3)ncnc21	inactive	–
O=C1C=CC(=Nc2cccc3c(N=C4C=CC(=O)O4)cccc23)O1	–	-74.7% [at 11.4 µM]
COc1ccccc1CNc1ncnc2ccc(-c3ccccc3CN(C)C)cc12	inactive	–
CC(O)(P(=O)(O)O)P(=O)(O)O	inactive	–
CCCCNC(=O)C(=O)NC(C)CCc1ccccc1 (configuration not stated)	14.1 µM (active)	–
Cc1cccc(N(NC(=O)C(C)(C)O)C(=O)c2ccccc2)c1	20 µM (active)	–
CC(C)(C)C(=O)NC(Nc1cccc2cccnc12)C(Cl)(Cl)Cl (configuration not stated)	0.794 µM (active)	–
C[C@@H]1C(=O)N(C)C(=O)c2nc[nH]c21	inactive	–
O=S(=O)(NCc1cc(-c2ccccc2Cl)no1)c1ccccc1	0.158 µM (active)	–
CN1C[C@H](c2ccccc2)C(O)([C@]2(c3ccccc3)CN(C)C[C@@H](c3ccccc3)C2=O)[C@H](c2ccccc2)C1 (some centres not stated)	–	7.29% [at 11.4 µM]
COc1ccc2[nH]cc(CCNc3ncnc4ccc(-c5ccc(C(=O)N(C)C)cc5)cc34)c2c1	7.94 µM (active)	–
